# Source: paper PMC8384837, “Expanding the binding specificity for RNA recognition by a PUF domain”
# Biological target: PUM1 PUF domain R4-TPN (Homo sapiens, UniProt Q14671 828-1176, N971T;H972P;Q975N)
# Assay: yeast three-hybrid, YBZ-1, SC-Leu-His + 0.5 mM 3-AT, 4 days
# Conditions: tags: N-Gal4 AD-HA kept; label: inside an RPR1-promoter hybrid RNA with tandem MS2 sites; ssRNA
# Method in brief: (§1)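 The interaction score is the logarithmic change in variant frequency from input to selection. It uses log2, with a pseudocount of 1 for absent variants, and frequencies came from PCR-amplified, Illumina-sequenced repeat regions. The libraries were Pumilio-1 PUF domains randomized at the three base-contacting residues per repeat, co-expressed with matching RNA elements in strain YBZ-1 (LexA–MS2 coat fusion, HIS3 reporter). Plating lasted four days on SC-Leu (input) or SC-Leu-His + 0.5 mM 3-AT (selection).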
# PUM1 PUF domain R4-TPN, sequence (Q14671 828-1176 N971T/H972P/Q975N): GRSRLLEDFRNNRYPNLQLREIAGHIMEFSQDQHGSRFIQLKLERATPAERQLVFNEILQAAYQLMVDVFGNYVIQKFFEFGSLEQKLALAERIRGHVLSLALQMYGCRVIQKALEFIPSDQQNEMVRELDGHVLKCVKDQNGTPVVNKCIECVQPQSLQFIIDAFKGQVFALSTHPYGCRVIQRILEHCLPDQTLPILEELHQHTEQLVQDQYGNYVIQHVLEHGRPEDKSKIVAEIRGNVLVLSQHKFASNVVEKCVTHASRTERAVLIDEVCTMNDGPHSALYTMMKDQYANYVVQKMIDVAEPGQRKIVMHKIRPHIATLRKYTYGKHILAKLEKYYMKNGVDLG
row,Sequence,binding signal
1,GGCUAGAACUAGUGGAUCCCCCGGCGCCCGGCGGCUCGAGCCCGGGUAAGUGUACAUAGUCUGCAUGCCGCCGGGCGCCAUGCCUGCAGGUCGACUCUAGAAAACAUG,4.27 log2 enrichment (interaction score)
2,GGCUAGAACUAGUGGAUCCCCCGGCGCCCGGCGGCUCGAGCCCGGGUAAGUGUAUAUAGUCUGCAUGCCGCCGGGCGCCAUGCCUGCAGGUCGACUCUAGAAAACAUG,3.42 log2 enrichment (interaction score)
3,GGCUAGAACUAGUGGAUCCCCCGGCGCCCGGCGGCUCGAGCCCGGGUAAGUGUAAAUAGUCUGCAUGCCGCCGGGCGCCAUGCCUGCAGGUCGACUCUAGAAAACAUG,5.21 log2 enrichment (interaction score)

# Biological target: PUM1 PUF domain R3-SHG (Homo sapiens, UniProt Q14671 828-1176, C935S;R936H;Q939G)
# Assay: as above
# Conditions: tags: N-Gal4 AD-HA kept; label: inside an RPR1-promoter hybrid RNA with tandem MS2 sites; ssRNA
# Method in brief: as §1
row,Sequence,binding signal
1,GGCUAGAACUAGUGGAUCCCCCGGCGCCCGGCGGCUCGAGCCCGGGUAAGUGUAAUUAGUCUGCAUGCCGCCGGGCGCCAUGCCUGCAGGUCGACUCUAGAAAACAUG,0.72 log2 enrichment (interaction score)
2,GGCUAGAACUAGUGGAUCCCCCGGCGCCCGGCGGCUCGAGCCCGGGUAAGUGUAAGUAGUCUGCAUGCCGCCGGGCGCCAUGCCUGCAGGUCGACUCUAGAAAACAUG,2.83 log2 enrichment (interaction score)
3,GGCUAGAACUAGUGGAUCCCCCGGCGCCCGGCGGCUCGAGCCCGGGUAAGUGUAAAUAGUCUGCAUGCCGCCGGGCGCCAUGCCUGCAGGUCGACUCUAGAAAACAUG,3.6 log2 enrichment (interaction score)
